The list is not random: actives were taken first. Their share in the collection is about 2%.
ABHD5-PLIN5 inh: blocks binding of human ABHD5 to perilipin-5 | Q00G26+Q8WTS1 | Split G. princeps luciferase complementation, luminescence, 4 h | inhibition, % at 4 µM | actives 0.78% (n = 360,000);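 active = inhibition above the mean inhibition across every tested compound plus 3 SD, cut at about 22% in these data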;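 also: 0% = DMSO only wells and the 100% control is not disclosed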
NOD2-RIPK2 inh: blocks binding of human NOD2 to RIPK2. O43353. CHO BLA complementation NOD2-RIPK2, CCF4 ratio. inhibition, % at 4.98 µM. actives 0.38% (n = 360,000); in the data active = inhibition above about 21%;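 also: 0% = vehicle only and 100% = reference blocker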
TLR4 MyD88 comp: blocks binding of human TLR4 to MyD88; actives 0.18% (n = 200,000); O00206+Q99836; inhibition, % at 8.4 µM; AID 861; HeLa CL3-4 TLR4/MyD88 BLA complementation, FRET ratio; in the data active = inhibition above about 25%;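 also: 0% = vehicle and 100% = reference inhibitor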
B2AR ag: activates human beta-2 adrenergic receptor causing internalization | response, % (test concentration not listed) | Am2.2-beta2AR cells, FAP receptor internalization, flow cytometry | actives 0.43% (n = 340,000) | P07550;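 active = response above a set limit, near 3 SD of response in nonfluorescent compounds, cut at about 42% in these data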
TLR9-MyD88 inh: TLR9-MyD88 interaction inhibition; Q9NR96+Q99836; CHO BLA complementation TLR9-MyD88, CCF4 FRET ratio; inhibition, % at 4.98 µM; actives 0.21% (n = 340,000); AID 504734;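 active = inhibition above the mean over all tested compounds plus 3 SD, cut at about 21% in these data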;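 also: 0% = DMSO only wells and 100% = clavulanate BLA inhibitor control wells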
Exocytosis inh: lytic granule exocytosis inhibition; TALL-104 LAMP-1 surface exposure, flow cytometry; cells stimulated with thapsigargin and PMA; inhibition, % at 10 µM; actives 0.66% (n = 360,000); AID 651702;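 active = inhibition above about 55%, limit read from the data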
Numbers without * were called inactive; nt = no result given.

SMILES	ABHD5-PLIN5 inh	NOD2-RIPK2 inh	TLR4 MyD88 comp	B2AR ag	TLR9-MyD88 inh	Exocytosis inh
COc1cc(/C=C(\C#N)c2ccccn2)ccc1OCC(=O)Nc1cccc(C(F)(F)F)c1	6.1	-16.9	-1.4	76.2*	6.4	-1.8
O=Cc1cc(N=Nc2ccccc2Cl)ccc1O	3.8	-1.6	-2.9	22.9	-9.1	62.4*
COc1ccc2nc3c(nc2c1)CCCC3	1.6	-0.3	nt	-1.9	-1.0	-1.1
Cc1cccc(NS(=O)(=O)c2ccc(NC(=O)CN(c3cc([N+](=O)[O-])ccc3C)S(C)(=O)=O)cc2)c1	32.0*	-6.9	-7.0	30.1	-0.4	13.0
O=C1C=CC(c2c[nH]c3ccccc23)CC1 (configuration not stated)	22.6*	-8.1	nt	nt	nt	-7.7
CCN1CCN(c2ccc(S(=O)(=O)N3CCCCC3)cc2NC(=O)c2ccc([N+](=O)[O-])o2)CC1	-6.6	3.1	nt	1.6	14.4	-1.6
Oc1ccc(C[C@H]2CN([C@@H](Cc3cccc(O)c3)CN3CCC[C@@H]3CN3C(=S)NC[C@@H]3Cc3ccccc3)C(=S)N2CC2CCCCC2)cc1	23.3*	-6.1	nt	nt	nt	24.8
CC1=NNC(=O)/C1=C\c1cn(-c2ccccc2)nc1-c1ccc(F)cc1	5.6	4.0	2.6	107.7*	-0.2	65.5*
CC1C/C(=C/c2ccccn2)C(=O)/C(=C/c2ccccn2)C1 (configuration not stated)	75.7*	15.8	7.6	17.4	8.1	11.1
Cc1ccsc1/C=C/C1=Cc2c(sc(NC(=O)CSc3n[nH]c(N)n3)c2C#N)C(C)(C)C1	-8.0	9.6	-1.1	9.5	4.2	100.9*
O=Cc1ccc2noc(-c3ccc(F)cc3)c2c1	10.2	-2.4	7.5	46.1*	-5.1	-2.5
Cc1cccc(C)c1-n1nnnc1-c1nc2cc(Br)ccc2[nH]c1=O	4.5	-17.6	nt	nt	nt	77.4*
COc1ccc(CN(C(C)=O)c2cc(C)c([N+](=O)[O-])cc2OC)cc1OC	-5.6	-7.8	nt	nt	0.4	-6.7
CC(=O)C(=Nc1ccccc1Cl)NNc1ccc(Cl)cc1	-4.1	7.0	-3.1	-5.4	5.7	89.4*
CC(=O)Nc1cccc(C(=O)/C=C/c2ccco2)c1	28.5*	-3.3	2.6	-4.1	4.5	5.5
O=C(NCc1ccccc1)C(c1ccc(-c2ccccc2)cc1)N1CCN(c2ccccc2F)CC1 (configuration not stated)	-6.2	-10.8	nt	nt	nt	-4.3
Cc1cccc2sc(NNC(=O)c3ccc(S(=O)(=O)N4CCc5ccccc5C4)cc3)nc12	23.3*	11.1	9.1	22.1	5.7	11.5
COc1ccc(NC(=O)c2cccc(OC(=S)N3CCOCC3)c2)cc1	11.5	-21.6	nt	6.5	0.0	-1.8
Cc1ccc(-n2sc3ccccc3c2=O)cc1S(=O)(=O)N1CCCCC1	104.1*	17.6	1.4	5.3	6.2	-4.4
O=C(Nc1ccc2c(c1)oc1ccccc12)c1ccncc1	22.2*	-5.2	4.9	37.7	6.4	1.0
Cc1cccc2sc(NNC(=O)c3ccc(S(=O)(=O)N4CCCC(C)C4)cc3)nc12 (configuration not stated)	1.6	-0.8	-6.6	21.9	7.7	2.8
Cc1c(N=C2C=CC(=O)c3ccccc32)c(=O)n(-c2ccccc2)n1C	-9.6	-1.8	-22.7	43.9*	12.8	95.2*
COC(=O)C1=CN(c2ccc(N3CCOCC3)cc2)C(N)=C(C#N)C1c1ccc(-c2ccccc2)cc1 (configuration not stated)	9.1	-12.1	nt	nt	nt	13.2
COc1ccc(-c2coc3c(C(=O)NCC(C)C)cccc23)c(C)c1	1.6	-4.2	nt	nt	nt	2.2
O=C(CSCc1cccc(Br)c1)N=Nc1c(O)[nH]c2ccccc12	-2.1	-1.6	-7.4	7.8	9.0	4.6
SMILES	ABHD5-PLIN5 inh	NOD2-RIPK2 inh	TLR4 MyD88 comp	B2AR ag	TLR9-MyD88 inh	Exocytosis inh
CCCCNc1c(-c2cccc(-c3ccc(OC)cc3)c2)nc2ccc(C)cn12	-12.5	7.2	nt	49.2*	-8.2	22.2
COC(=O)c1ccc2nc(-c3ccc(C#N)cc3)c(Cc3cccc(Cl)c3)n2c1	-2.3	-9.6	nt	nt	nt	2.6
O=C(NC(c1ccccc1)c1ccsc1)C1CCN(Cc2ccc(Oc3ccccc3)cc2)CC1 (configuration not stated)	5.1	4.7	nt	nt	nt	25.3
CCNC(=O)/C(C#N)=C/c1c(N2CCOCC2)nc2ccccn2c1=O	1.9	-11.0	0.5	46.7*	-3.3	-4.4
O=C(Nc1ccccc1Sc1ccccc1)c1ccccc1	-4.1	-8.0	-9.5	4.5	3.4	-1.4
CN(C)CCN1CCN(C2CN(Cc3ccccc3)S(=O)(=O)C2)CC1 (configuration not stated)	-1.2	4.9	nt	nt	nt	2.5
Cc1ccc(NC(=S)N(CCCN2CCCC2)Cc2cccn2Cc2ccc(Cl)cc2)cc1Cl	11.3	-5.6	3.7	21.9	-4.3	65.4*
CC(=O)Nc1ccc(NC(=O)COc2ccc(S(=O)(=O)N3CCCC3)cc2C)cc1	1.2	3.9	nt	-6.1	-2.1	-0.1
CCCCOP(=O)(OCCCC)C1(NS(=O)(=O)c2ccccc2)C=CC(=O)c2ccccc21 (configuration not stated)	-5.7	7.1	6.1	0.3	2.1	99.4*
CC(C)OC(=O)C(C(=O)C(F)(F)F)c1cc(NS(=O)(=O)c2ccc3ccccc3c2)c2ccccc2c1O (configuration not stated)	41.2*	14.1	2.4	18.4	-5.1	26.5
CC(=O)c1ccc2noc(-c3cccc(F)c3)c2c1	22.5*	6.8	nt	9.9	-8.8	-2.2
CC(C)(C)S(=O)(=O)N1C[C@H]2CC/C=C\C/C(c3ccccc3)=C\2[C@@H]1CCO	-6.1	-5.3	nt	0.7	-4.3	1.7
CC(=O)Nc1ccc(NC2=Nc3ccccc3N3C2=Nc2c(c(C)nn2-c2ccccc2)C3c2ccccc2)cc1 (configuration not stated)	-3.7	-0.3	-2.2	5.0	5.6	57.7*
CC1CCC(C(C)C)C(OC(=O)Cn2c(-c3ccc(Br)cc3)[n+](C)c3ccccc32)C1 (configuration not stated)	16.7	-14.0	-3.7	14.7	3.5	28.9
CCOC(=O)[C@]12CCCC=C1N(Cc1ccc3c(c1)OCO3)C(=O)[C@H](CC(=O)NCc1cccc(C(F)(F)F)c1)C2	-7.3	-8.8	nt	nt	nt	9.3
Cn1c(N)c(C#N)c(-c2ccccc2)c(C#N)c1=O	4.3	5.7	nt	nt	nt	4.0
Cc1ccc(C)c(S(=O)(=O)Nc2cc(SCC(=O)O)c(O)c3ccccc23)c1	11.6	2.8	-23.5	17.6	-0.6	78.5*
COCCNC(=O)C1CCCN(C(=O)COc2ccc(Cl)cc2Cl)CC1 (configuration not stated)	-6.7	1.3	nt	nt	nt	-2.4
CCn1c(SCC(=O)N(C)CCC#N)nc2cc(S(=O)(=O)N3CCOCC3)ccc21	22.7*	-18.5	nt	-9.5	-2.5	-7.8
O=C1NC(C(=O)O)=CC(c2ccc([N+](=O)[O-])cc2)N1 (configuration not stated)	-1.3	-4.1	nt	8.0	-3.5	6.9

Screening data from PubChem.
